Measured values reported in PubChem BioAssay AID1159580 (chemical genetic matrix, 2015).
Several values for one entry are separate records, joined by “and”; a condition that tells them apart may be missing. Equal values may be shown once. Hit rate of the full screen: of about 5,500 compounds, about 2,000 (36%) were called active. Another 18% or so got no clear call; they are omitted. Cut-off read from the data, not from the text of the source: active = normalized growth mostly below about 0.91 (no sharp cut-off); inconclusive = no clear call, values can overlap the other calls; inactive = mostly above about 0.92. The list shows a part of the results.

Experiment: chemical genetic growth profiling, strain panel (AID 1159580);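 note: tested at 20 µM; growth read once vehicle control cultures reached saturation at 30 °C; 1 = growth at the plate median or of vehicle wells; lower values mean less growth of the strain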
Settings: S. cerevisiae deletion strains, growth OD

Measured: normalized growth

CC(NCCC(c1ccccc1)c1ccccc1)c1ccccc1 (configuration not stated)
active: locus YAL021C, strain ccr4, hits give low values 0.592 | locus YAL026C, strain drs2, hits give low values 0.47 | locus YBR021W, strain FUR4, hits give low values 0.447 | locus YBR023C, strain chs3, hits give low values 0.799 | locus YBR279W, strain paf1, hits give low values 0.893 | locus YDR069C, strain doa4, hits give low values 0.57 | locus YDR195W, strain ref2 1.28 [resistant] | locus YDR388W, hits give low values 0.328 | locus YER015W, strain faa2, hits give low values 0.9 | locus YFR010W, strain ubp6, hits give low values 0.559 | locus YGL253W, strain hxk2, hits give low values 0.868 | locus YGR135W, strain pre9, hits give low values 0.832 | locus YGR229C, strain SMI1, hits give low values 0.623 | locus YGR252W, strain gcn5, hits give low values 0.679 | locus YHR013C, strain ard1, hits give low values 0.655 | locus YHR142W, strain chs7, hits give low values 0.802 | locus YJL095W, strain BCK1 (second series), hits give low values 0.901
inactive: locus YAL013W, strain DEP1, hits give low values 0.925 | locus YAL030W, strain snc1, hits give low values 0.992 | locus YBL061C, strain skt5, hits give low values 0.934 | locus YBR009C, strain hhf1, hits give low values 0.953 | locus YBR171W, strain sec66, hits give low values 1 | locus YBR229C, strain ROT2, hits give low values 0.946 | locus YBR231C, strain swc5, hits give low values 0.944 | locus YCL011C, strain gbp2, hits give low values 0.97 | locus YCL016C, strain dcc1, hits give low values 0.964 | locus YCL029C, strain bik1, hits give low values 0.975 | locus YCL061C, strain MRC1, hits give low values 1.02 | locus YCL069W, strain vba3, hits give low values 1.01 | locus YCR088W, strain abp1, hits give low values 1.02 | locus YDL005C, strain med2, hits give low values 1.03 | locus YDL035C, strain GPR1, hits give low values 0.908 | locus YDL040C, strain nat1, hits give low values 0.991 | locus YDL074C, strain BRE1, hits give low values 0.831 | locus YDL101C, strain DUN1, hits give low values 0.971 | locus YDL134C, strain PPH21, hits give low values 0.968 | locus YDL185W, strain tfp1, hits give low values 0.959 | locus YDL192W, strain arf1, hits give low values 0.985 | locus YDR001C, strain nth1, hits give low values 1.01 | locus YDR101C, strain arx1, hits give low values 0.994 | locus YDR137W, strain rgp1, hits give low values 0.981 | locus YDR150W, strain NUM1, hits give low values 0.97 | locus YDR159W, strain sac3, hits give low values 1.09 | locus YDR162C, strain NBP2, hits give low values 0.936 | locus YDR297W, strain sur2, hits give low values 1.01 | locus YDR318W, strain mcm21, hits give low values 0.952 | locus YDR334W, strain swr1, hits give low values 1.01 | locus YDR335W, strain msn5, hits give low values 1 | locus YDR392W, strain spt3, hits give low values 0.93 | locus YDR502C, strain sam2, hits give low values 0.964 | locus YEL003W, strain gim4, hits give low values 0.988 | locus YEL037C, strain rad23, hits give low values 0.98 | locus YEL061C, strain CIN8 (second series), hits give low values 1 | locus YEL061C, strain CIN8, hits give low values 0.987 | locus YER016W, strain bim1, hits give low values 1 | locus YER110C, hits give low values 0.978 | locus YER111C, strain swi4, hits give low values 1.01 | locus YER155C, strain BEM2 (second series), hits give low values 0.978 | locus YER155C, strain BEM2, hits give low values 0.999 | locus YER167W, strain BCK2, hits give low values 0.964 | locus YGL078C, strain dbp3, hits give low values 0.977 | locus YGL086W, strain mad1, hits give low values 0.96 | locus YGL167C, strain pmr1, hits give low values 1.01 | locus YGL173C, strain kem1, hits give low values 0.971 | locus YGL227W, strain vid30, hits give low values 1 | locus YGL240W, strain doc1, hits give low values 1.05 | locus YGL248W, strain PDE1, hits give low values 0.979 | locus YGR078C, strain PAC10, hits give low values 0.909 | locus YHR027C, strain rpn1, hits give low values 0.944 | locus YHR030C, strain SLT2, hits give low values 0.974 and 0.983 | locus YHR079C, strain IRE1 (second series), hits give low values 0.99 | locus YHR079C, strain IRE1, hits give low values 0.982 | locus YHR094C, strain hxt1, hits give low values 0.991 | locus YHR129C, strain ARP1, hits give low values 0.974 | locus YHR200W, strain rpn10, hits give low values 0.99 | locus YIL066C, strain RNR3, hits give low values 0.948 | locus YIL073C, strain SPO22, hits give low values 1.14 | locus YIL125W, strain kgd1, hits give low values 0.989 | locus YIR030C, strain dcg1, hits give low values 0.978 | locus YJL092W, strain hpr5, hits give low values 0.986 | locus YJL095W, strain BCK1, hits give low values 0.824 and 0.989 | locus YJL115W, strain asf1, hits give low values 1 | locus YJL129C, strain trk1, hits give low values 1 | locus YJL134W, strain LCB3, hits give low values 0.988 | locus YJL154C, strain vps35, hits give low values 0.998 | locus YJL164C, strain tpk1, hits give low values 0.922 | locus YJL166W, strain qcr8, hits give low values 0.914 | locus YJL168C, strain set2, hits give low values 0.991 | locus YJL187C, strain SWE1 (second series), hits give low values 0.931 | locus YJL187C, strain SWE1, hits give low values 0.978 | locus YJR043C, strain POL32, hits give low values 1 | locus YJR066W, strain TOR1, hits give low values 0.903
